# Experimental data from ChEMBL document CHEMBL4513139, “CO-ADD screening of University of Strathclyde (UK) compounds”.
# Entries with a potency or affinity are not part of this list.
# How the values were obtained:
# Klebsiella pneumoniae = conditions: Concentration 32 ug.mL-1; ASSAY_TEST Inhibition of Bacterial Growth; detection method Absorption (OD600); MEDIA CAMHB; plate type 384well; NBS; CORNING #3640; time 18 hr
# Candida albicans = conditions: 32 ug/mL
# Cryptococcus neoformans = conditions: Concentration 32 ug.mL-1; ASSAY_TEST Inhibition of Fungal Growth; detection method Resazurin; Absorption (OD600-OD570); plate type 384well; NBS; CORNING #3640
SMILES,Inhibition (Klebsiella pneumoniae),Inhibition (Candida albicans),Inhibition (Cryptococcus neoformans)
Cc1ccc(S(=O)(=O)NCCc2cn(Cc3cnc(C)nc3N)nn2)cc1,1.07%,3.05%,-48.53%
CN(C)CCCNC(=O)c1cc(NC(=O)c2cc(NC(=O)c3cc4ccccc4cn3)cn2C)cn1C.O=C(O)C(F)(F)F,12.4%,3.58%,-81.77%
CC(C)n1cc(NC(=O)c2cc(NC(=O)c3cc(NC=O)cn3C(C)C)cn2C)cc1C(=O)NCCCN(C)C.O=C(O)C(F)(F)F,2.64%,-1.38%,-103.79%
COc1ccc(CC(=O)Nc2cc(C(=O)Nc3cc(C(=O)Nc4cn(CCCN(C)C)cn4)n(C)c3)n(C)c2)cc1.O=C(O)C(F)(F)F,2.03%,1.27%,-97.5%
COC(=O)c1ccc(C(=O)Nc2cc(C(=O)Nc3cc(C(=O)NCCC(=N)N)n(C)c3)n(C)c2)cc1.O=C(O)C(F)(F)F,7.16%,5.42%,-78.85%
CN(C)CCCNC(=O)c1cc(NC(=O)c2cc(NC(=O)c3cc(NC(=N)c4ccccc4)cn3C)cn2C)cn1C.O=C(O)C(F)(F)F.O=C(O)C(F)(F)F,1.31%,0.01%,-106.51%
CC(C)CCc1sc(NC(=O)c2cc(NC(=O)c3ccc(/C=C/c4cc5ccccc5nc4Cl)cc3)cn2C)nc1C(=O)NCCN1CCOCC1.O=C(O)C(F)(F)F,-4.36%,2.62%,-70.82%
